Laboratory results: PubChem BioAssay AID431 (Sanford-Burnham Center for Chemical Genomics, 2006)
In all, about 63,000 compounds went through this assay and about 1,100 (1.7%) were called active. The entries come from a sample that favours actives as a whole. Measured potencies and affinities stand elsewhere. A number with no mark means an inactive call.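 The calls were made as follows: active = compounds whose percent cytotoxicity in the single-dose primary screen, scaled between solvent and toxic-drug controls, exceeds 50; inactive = the rest.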

Test: viability loss of HPDE-C7K cells – cell-based, fluorescence, HTS, primary screen (AID 431);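 also: 0% = DMSO solvent wells and 100% = doxorubicin-treated wells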
Conditions: HPDE-C7K KRASV12 cells, Alamar Blue viability, 48 h; at 10 µM; hits give high values

With COc1ccc(-n2nnnc2SCC(=O)Nc2cccc(NC(C)=O)c2)cc1OC as the molecule, how does the cytotoxicity read?
The cytotoxicity was 11.1%.

With CCOC(=O)c1ccc(NC(=O)N2CCc3ccccc32)cc1 as the molecule, how does the cytotoxicity read?
Its cytotoxicity is 16.1%.

For CCc1nc(OCCN(C)C)c2oc3ccccc3c2n1, which cytotoxicity is on record?
Its cytotoxicity is -2.7%.

With CCn1c(SCC(=O)Nc2ccc(S(=O)(=O)Nc3ccccn3)cc2)nnc1-c1ccncc1 as the molecule, how does the cytotoxicity read?
Its cytotoxicity is -0.6%.

For Oc1cccc2ccc(Nc3ccccn3)nc12, which cytotoxicity is on record?
The cytotoxicity was 124% (active).

With CC(C)(C)N1C(=O)Cc2c1nc(N)c1c(N)nc(N3CCCCC3CO)c(C#N)c21 (configuration not stated) as the molecule, how does the cytotoxicity read?
The cytotoxicity was 59.9% (active).

For COc1cc2c(=O)n(Cc3ccco3)c(=O)n(CC(=O)c3ccc(Br)cc3)c2cc1OC, which cytotoxicity is on record?
The cytotoxicity was 80.3% (active).

Which cytotoxicity does the source give for COCCn1c(C)cc(C(=O)CSc2nnc(-c3cccnc3)n2-c2ccccc2F)c1C here?
Its cytotoxicity is -8%.

With O=C1CC(C(=O)Nc2ccccc2C(=O)O)C(c2ccccc2)O1 (configuration not stated) as the molecule, how does the cytotoxicity read?
The cytotoxicity was -6.7%.

For CCCCOc1ncnc2c1[nH]c1ccc(F)cc12, which cytotoxicity is on record?
The cytotoxicity was 5%.

Which cytotoxicity does the source give for CC(C)OCCCNC(=O)CN1C(=O)CC(C)(C)S(=O)(=O)c2ccccc21 here?
The cytotoxicity was 3.7%.

With COC(=O)C(C(=O)Nc1cc(C)on1)C1CCCCCC1 (configuration not stated) as the molecule, how does the cytotoxicity read?
The cytotoxicity was -4.9%.

For CN(C)S(=O)(=O)n1cnc(-c2ccccc2)c1-c1ccccc1, which cytotoxicity is on record?
The cytotoxicity was -11.5%.

Which cytotoxicity does the source give for O=C(CSc1nnc(-c2ccc(O)cc2)n1Cc1ccco1)c1cccs1 here?
Its cytotoxicity is 2.5%.

With N#CC(C(=O)NCc1ccccc1)c1nc2ccccc2nc1N1CCCC1 (configuration not stated) as the molecule, how does the cytotoxicity read?
The cytotoxicity was 8.4%.

With O=C(Nc1ccc(Oc2ccc(NC(=O)c3ccco3)c(NC(=O)c3ccco3)c2)cc1)c1ccco1 as the molecule, how does the cytotoxicity read?
The cytotoxicity was 29.9%.

With Cc1nc(NC(=O)c2ccco2)sc1C(=O)Nc1ccc(Br)cc1 as the molecule, how does the cytotoxicity read?
Its cytotoxicity is 84% (active).

For CC[C@@H](C)[C@H](NC(=O)OC(C)(C)C)c1nnc(S(=O)(=O)Cc2cc(C)ccc2C)o1, which cytotoxicity is on record?
The cytotoxicity was 46.9%.

Which cytotoxicity does the source give for COC(=O)c1[nH]c2c(c1C)C(=O)CC(c1ccccc1)C2 (configuration not stated) here?
The cytotoxicity was 48.3%.

Which cytotoxicity does the source give for Clc1ccc(Cn2ncc3c(NCc4ccco4)ncnc32)c(Cl)c1 here?
The cytotoxicity was 60.9% (active).

Which cytotoxicity does the source give for Cc1onc(-c2c(F)cccc2Cl)c1C(=O)OCC(=O)NCc1ccco1 here?
The cytotoxicity was 0.8%.

For CCOC(=O)N1CCN(C(=O)CSc2nnc(-c3cccs3)o2)CC1, which cytotoxicity is on record?
The cytotoxicity was 4.2%.

With Cc1onc(-c2ccccc2)c1C(=O)Nc1ccccc1N1CCOCC1 as the molecule, how does the cytotoxicity read?
Its cytotoxicity is 4.2%.

For COc1ccc(-c2nnn(CC(=O)N(C3CCCCC3)C(C)C(=O)NC3CCCC3)n2)cc1OC (configuration not stated), which cytotoxicity is on record?
The cytotoxicity was -4.4%.

For Cc1nc2ccc(C(=O)c3ccccc3)cc2[nH]1, which cytotoxicity is on record?
Its cytotoxicity is 1.1%.

Which cytotoxicity does the source give for COc1ccccc1N1CCN(CC(=O)Nc2c(C)n[nH]c2C)CC1 here?
Its cytotoxicity is 0.8%.

Which cytotoxicity does the source give for CNc1nc(C)c(C(=O)OCc2ccccc2)s1 here?
The cytotoxicity was -0.8%.

With C=CCn1cnc2c(c1=O)c1nc3ccccc3nc1n2/N=C/c1cccc(OC)c1 as the molecule, how does the cytotoxicity read?
Its cytotoxicity is 55.1% (active).

Which cytotoxicity does the source give for COC(=O)c1sc(Nc2ccccc2)nc1C here?
The cytotoxicity was 0.2%.

With CC1(C)CC(=O)C2=C(C1)NC(SCC(=O)Nc1ccccc1)=C(C#N)C2c1ccco1 (configuration not stated) as the molecule, how does the cytotoxicity read?
Its cytotoxicity is -6.1%.

Which cytotoxicity does the source give for Cn1c(=O)c2c(nc(NCCCN3CCOCC3)n2Cc2ccc(Cl)c(Cl)c2)n(C)c1=O here?
Its cytotoxicity is -1.2%.

For Cc1cc(C(=O)N2CCN(c3ncccn3)CC2)c(C)o1, which cytotoxicity is on record?
Its cytotoxicity is 6.7%.

Which cytotoxicity does the source give for CC(=O)Nc1ccc(S(=O)(=O)N(C)c2ccc(O)cc2)cc1 here?
Its cytotoxicity is -12.1%.

Which cytotoxicity does the source give for O=C(c1ccccc1)c1nnc(-c2ccncc2)o1 here?
The cytotoxicity was -7.9%.

Which cytotoxicity does the source give for CC1CCN(c2nc3c(c(=O)n(C)c(=O)n3C)n2CCSc2nc3ccccc3s2)CC1 here?
Its cytotoxicity is -22%.

Which cytotoxicity does the source give for COC(=O)C(NC(C)=O)(Nc1ccc(Br)cn1)C(F)(F)F (configuration not stated) here?
The cytotoxicity was 2.3%.

For COc1ccc2[nH]c(=O)c(CN(Cc3ccco3)C(=O)c3ccccc3)cc2c1, which cytotoxicity is on record?
The cytotoxicity was -1.9%.

For CCOC(=O)c1c(C)oc2c1c(C=NCC1CCCO1)c(O)c1ccccc12 (configuration not stated), which cytotoxicity is on record?
Its cytotoxicity is -16.3%.

For CCOC(=O)c1[nH]c2ccc(C)cc2c1N=C(C)N(C)C, which cytotoxicity is on record?
The cytotoxicity was 70% (active).

Which cytotoxicity does the source give for Cn1c(NCCCN2CCOCC2)nc2c1c(=O)n(Cc1ccc(Cl)cc1Cl)c(=O)n2C here?
The cytotoxicity was 50.6% (active).

Which cytotoxicity does the source give for O=C1c2ccncc2C(=O)N1C1CCCCC1 here?
The cytotoxicity was 2.8%.

For Cc1ccc2c(c1)[nH]c1c(N3CCN(Cc4ccc5c(c4)OCO5)CC3)ncnc12, which cytotoxicity is on record?
Its cytotoxicity is 9.5%.

With O=C(CN1CCc2ccccc2C1)c1cccs1 as the molecule, how does the cytotoxicity read?
The cytotoxicity was -6.1%.

For CCN(CC)c1ccc(NC(=O)c2ccccc2F)cc1, which cytotoxicity is on record?
The cytotoxicity was 50.7% (active).

With OC(Cn1ccnc1)c1ccc(Cl)cc1Cl (configuration not stated) as the molecule, how does the cytotoxicity read?
The cytotoxicity was 0.4%.

For CCN1CCN(c2ncnc3c2sc(=S)n3-c2ccccc2)CC1, which cytotoxicity is on record?
Its cytotoxicity is 2.5%.

For O=C(Nc1ccccc1-c1nc2ccccc2s1)c1ccco1, which cytotoxicity is on record?
Its cytotoxicity is 7.5%.

Which cytotoxicity does the source give for O=C(NC1=NCCS1)c1ccc2c(c1)C(=O)N(Cc1ccco1)C2=O here?
The cytotoxicity was -7.1%.

Which cytotoxicity does the source give for Cc1cccc(Nc2nc(N)nc(CN3CCN(c4ccccc4)CC3)n2)c1 here?
The cytotoxicity was -21.7%.

Which cytotoxicity does the source give for CCOc1ccc(Nc2c3c(nc4ncnn24)CC(C)CC3)cc1 (configuration not stated) here?
Its cytotoxicity is 4.3%.

For COC(=O)c1c(C)oc(C)c(C(=O)OC)c1=O, which cytotoxicity is on record?
Its cytotoxicity is 0.6%.

Which cytotoxicity does the source give for COC(=O)c1sc(NC(=O)C2CCCO2)c(C(=O)OC)c1C (configuration not stated) here?
Its cytotoxicity is 19.4%.

For CCCCCOc1ccc(C(=O)NC(C(=O)O)C(C)C)cc1 (configuration not stated), which cytotoxicity is on record?
The cytotoxicity was 6.5%.

With COc1ccc(OC)c(NC(=O)c2cc(-c3cc(Cl)ccc3O)n[nH]2)c1 as the molecule, how does the cytotoxicity read?
Its cytotoxicity is 1.7%.

Which cytotoxicity does the source give for Cc1cc(C(=O)CSc2nnc(-c3ccccc3)n2C)c(C)n1C here?
Its cytotoxicity is 16.6%.

Which cytotoxicity does the source give for O=S(=O)(c1ccc(F)cc1)N1CCC(N2CCN(c3ccccc3)CC2)CC1 here?
The cytotoxicity was 16.8%.

For O=C(Nc1ccc(F)c(Cl)c1)c1ccc2c(=O)n3c(nc2c1)CCCCC3, which cytotoxicity is on record?
The cytotoxicity was -3.7%.

For CCOc1ccc(-c2nnn(CC(=O)NCc3ccco3)n2)cc1, which cytotoxicity is on record?
Its cytotoxicity is 0.2%.

With COc1ccc(COC(=O)c2ccc(N3CCCC3=O)cc2)cc1F as the molecule, how does the cytotoxicity read?
Its cytotoxicity is 0.9%.

Which cytotoxicity does the source give for CCCCNC(=O)c1c(N)n(/N=C/c2cccnc2)c2nc3ccccc3nc12 here?
Its cytotoxicity is 12.3%.

With Cc1cc(Nc2ccccc2)nc(-c2ccccc2O)n1 as the molecule, how does the cytotoxicity read?
The cytotoxicity was 1.4%.

With COc1ccc(S(=O)(=O)n2ccnc2)c2cccnc12 as the molecule, how does the cytotoxicity read?
Its cytotoxicity is -6.2%.

For O=C(CSc1ncc(-c2ccc(F)cc2)n1Cc1ccco1)Nc1ccc2c(c1)OCO2, which cytotoxicity is on record?
The cytotoxicity was 86.3% (active).

Which cytotoxicity does the source give for CCc1nc2ccccc2c(C(=O)OCC(=O)Nc2ccc(S(=O)(=O)N3CCOCC3)cc2)c1C here?
The cytotoxicity was 43.3%.

Which cytotoxicity does the source give for CCOC(=O)Nc1ccc2c(c1)N(C(=O)CN1CCN(C)CC1)c1ccccc1S2 here?
The cytotoxicity was 5.6%.

Which cytotoxicity does the source give for Cn1c(SC2=CS(=O)(=O)c3ccccc32)nc2ccccc21 here?
Its cytotoxicity is 86.7% (active).

With COC(=O)C1=C(C)N=C2SCCC(=O)N2C1c1cccs1 (configuration not stated) as the molecule, how does the cytotoxicity read?
Its cytotoxicity is 12.3%.

With COc1ccc(NC(=O)c2ccc(Cl)c(S(=O)(=O)N3CCc4ccccc4C3)c2)cn1 as the molecule, how does the cytotoxicity read?
The cytotoxicity was 80% (active).

Which cytotoxicity does the source give for CCOC(=O)C1CCN(c2cc(=O)n(Cc3ccc(F)cc3)c(=O)[nH]2)CC1 here?
The cytotoxicity was -12.8%.

For Cc1occc1C(=O)Nc1cc(C(F)(F)F)ccc1Cl, which cytotoxicity is on record?
The cytotoxicity was -12.7%.

With COC(=O)c1ccccc1NC(=O)c1ccc(-c2ccccc2F)o1 as the molecule, how does the cytotoxicity read?
The cytotoxicity was 90.9% (active).

With CN1CCN(c2nc(-c3cccnc3)nc3ccccc23)CC1 as the molecule, how does the cytotoxicity read?
The cytotoxicity was -10.1%.

With Cc1cc(O)ccc1Nc1nc(-c2sc(N)nc2C)cs1 as the molecule, how does the cytotoxicity read?
Its cytotoxicity is 13%.

For O=C(O)C1CCCCC1C(=O)Nc1ccc(Cl)cc1Cl (configuration not stated), which cytotoxicity is on record?
The cytotoxicity was -0.5%.

Which cytotoxicity does the source give for CCOC(=O)c1[nH]nc(C(=O)c2ccc(Br)cc2)c1O here?
Its cytotoxicity is 5.4%.

For CCN(CC)c1ccc(NC(=O)c2ccco2)c(C)c1, which cytotoxicity is on record?
The cytotoxicity was 10.7%.

For COc1ccc(Nc2nc3ccccc3nc2C)cc1, which cytotoxicity is on record?
Its cytotoxicity is 20%.

With NC1=NC(c2ccc(Cl)cc2)n2c(nc3ccccc32)N1 (configuration not stated) as the molecule, how does the cytotoxicity read?
Its cytotoxicity is -23.5%.

For COc1ccc(NC(=O)CSc2nnc(-c3ccncc3)n2CC2CCCO2)c(OC)c1 (configuration not stated), which cytotoxicity is on record?
The cytotoxicity was -18.3%.

With COc1ccc(-n2c3c(cc(C(=O)Nc4ccc5c(c4)C(=O)NC5=O)c2=O)C(=O)CCC3)cc1 as the molecule, how does the cytotoxicity read?
Its cytotoxicity is 61.2% (active).

With CCOc1ccc(-c2nnc(-c3ccco3)o2)cc1OCC as the molecule, how does the cytotoxicity read?
The cytotoxicity was 1.7%.

Which cytotoxicity does the source give for Cc1nc(NCCCN2CCOCC2)c2oc3ccccc3c2n1 here?
Its cytotoxicity is 6.7%.

With O=C(Nc1ccc2c(c1)OCO2)Nc1ccc(Br)cn1 as the molecule, how does the cytotoxicity read?
The cytotoxicity was 21.3%.

For C=CCOC(=O)C1=C(C)Nc2nnnn2C1c1cccc(OC)c1OC (configuration not stated), which cytotoxicity is on record?
Its cytotoxicity is 1.2%.

With CCC(C)Nc1nc(-c2cccc(OC)c2O)nc2ccccc12 (configuration not stated) as the molecule, how does the cytotoxicity read?
The cytotoxicity was 114% (active).

Which cytotoxicity does the source give for CCCCOc1ccc(C(=O)N2CCCCCC2)cc1 here?
Its cytotoxicity is -8.5%.

With Cc1cc2nc(NC3=NCN(Cc4cccnc4)CN3)nc(C)c2cc1C as the molecule, how does the cytotoxicity read?
The cytotoxicity was 53.3% (active).

Which cytotoxicity does the source give for COc1cccc(N2C(=O)CC(N3CCC(C(N)=O)(N4CCCCC4)CC3)C2=O)c1 (configuration not stated) here?
The cytotoxicity was -2.6%.

For COc1ccc(CCNS(=O)(=O)c2ccc3c(c2)CCN3C(=O)C2CC2)cc1OC, which cytotoxicity is on record?
Its cytotoxicity is -6.7%.

With CCCCc1n[nH]c2c1C(=O)CC(C)(C)C2 as the molecule, how does the cytotoxicity read?
The cytotoxicity was 1.2%.

For O=c1n(Cc2ccccc2Cl)c2sc3c(c2c2ncnn12)CCCC3, which cytotoxicity is on record?
The cytotoxicity was -12.2%.

For CSc1nc2ccc(NS(=O)(=O)c3ccc(Cl)s3)cc2s1, which cytotoxicity is on record?
Its cytotoxicity is 54.6% (active).

With O=C(Cc1cn2ccsc2n1)NCc1ccccc1 as the molecule, how does the cytotoxicity read?
The cytotoxicity was -14.8%.

With Cc1cc(C(=O)Nc2sc3c(c2C#N)CCC3)no1 as the molecule, how does the cytotoxicity read?
Its cytotoxicity is 36.4%.

With CC(=O)c1sc(NC(=O)C2(F)C(F)(F)C(F)(F)C(F)(F)C(F)(F)C2(F)F)nc1C as the molecule, how does the cytotoxicity read?
The cytotoxicity was 51% (active).

For O=C(COc1ccccc1Cl)NCc1ccncc1, which cytotoxicity is on record?
Its cytotoxicity is -2.3%.

With COC(=O)COc1ccc(S(=O)(=O)Nc2cc(OC)ccc2OC)cc1 as the molecule, how does the cytotoxicity read?
The cytotoxicity was 0%.
